This is an account of results in PubChem BioAssay (EPA / NIEHS).

Inconclusive results are not listed. The source made the active and inactive calls. How the source made its calls: active means hit-call score of the fitted dose curve at least 0.9, where 1 is the maximum; inconclusive means response in the unintended direction; inactive means score below 0.9.

A short description of this test: ATG_M_19_TRANS: Attagene TRANS-FACTORIAL HepG2 Assay for M19 Transcription Factor (Internal Marker) (AID 2282974). Particulars: HepG2 Attagene TRANS-FACTORIAL M19 internal marker reporter. Here is the method:
ATG_TRANS is a cell-based, multiplexed-readout assay that uses HepG2, a human liver cell line, with measurements taken at 24 hours after chemical dosing in a 24-well plate.ATG_M_19_TRANS is one of 30 assay component(s) measured or calculated from the ATG_TRANS assay. It is designed to make measurements of mRNA induction, a form of inducible reporter, as detected with fluorescence intensity signals by Reverse transcription polymerase chain reaction (RT-PCR) and Capillary electrophoresis technology.Data from the assay component ATG_M_19_TRANS was analyzed into 1 assay endpoint. This assay endpoint, ATG_M_19_TRANS, was analyzed in the positive analysis fitting direction relative to DMSO as the negative control and baseline of activity. Using a type of inducible reporter, measures of mRNA for gain-of-signal activity can be used to understand the background control at the transcription factor-level as they relate to the gene . Furthermore, this assay endpoint can be referred to as a secondary readout, because this assay has produced multiple assay endpoints where this one serves a background control function. To generalize the intended target to other relatable targets, this assay endpoint is annotated to the background measurement intended target family, where the subfamily is internal marker.
Human liver HepG2 cells are transiently transfected with multiple reporter transcription units (MRTUs) in 6-well plates using FuGene 6 reagent (Roche; 3 ml FuGene/1 mg DNA). The MRTU constructs are regulated by a cis-regulating element (promoter). […] A major difference between the CIS and TRANS system is that in CIS activities of endogenous TFs are measured, whereas the TRANS assay evaluates changes in activities of exogenous, chimeric NR-Gal4 proteins. […] At the end of 24 hour incubation, total RNA was isolated using TriZol reagent (Invitrogen). The isolated RNA is then reverse-transcribed using oligo(dT) primer and Mo-MLV reverse transcriptase (Invitrogen) with DNAse I (Ambion) treatment for 30 min. The one-tenth of the produced cDNA was amplified by PCR using Taq DNA polymerase (Invitrogen) and two reporter sequence-specific primers. The PCR products were fluorescently labeled by primer extension with 6-arboxyfluorescein (6-FAM) 5'-labeled reporter sequence-specific primer (2 min at 95 C, 20 s at 68 C and 10 min at 72 C) and these products were digested with 5U of HpaI (New England Biolabs) for 2h at 37 C. The fragments were purified using Qiaquick PCR columns (Qiagen), analyzed on an ABI 3130xL genetic analyzer (Applied Biosystems) with peak positions identified by using a set of X-rhodamine (ROX)-labeled MapMarker1000 molecular weight standards (BioVentures). The raw capillary electrophoresis data was processed using Attagraph software (Attagene).
For the molecule `O=C(O)CCCCC(=O)O`, the result was inactive. In the case of `C[Si]1(C)O[Si](C)(C)O[Si](C)(C)O[Si](C)(C)O1`, the outcome was inactive. In the case of `CCCCCCCCCCCC(=O)OC`, the outcome was inactive.

As for `Nc1ccc(S(=O)(=O)c2ccc(N)cc2)cc1`, the result was inactive. As for `CCCCOC(=O)CCCCCCCCC(=O)OCCCC`, the call was inactive. As to `COCCOCCOC`, the molecule was classed as inactive. As to `Cc1ccc(Cl)cc1`, the molecule was classed as inactive. As for `c1cc(-c2ccncc2)ccn1`, the entry is “inactive”; as for `Cc1ccc(C)c(C)c1`, “inactive”; as for `CC(=O)OC/C=C(\C)CCC=C(C)C`, “inactive”.

Turning to `CCOC(=O)C(C)(C)Oc1ccc(Cl)cc1`, the outcome was inactive. With `Cc1ccc2ncccc2c1`, the call was inactive.

Consider `O=c1[nH]cc(F)c(=O)[nH]1`, for which the molecule was called inactive. Consider `O=C(OCCCCCOC(=O)c1ccccc1)c1ccccc1`, for which the molecule was called inactive. As for `CCCCCCCCCCCCCCCCCC(=O)O`, the entry is “inactive”; as for `OC[C@@H](O)[C@@H](O)[C@H](O)[C@H](O)CO`, “inactive”.

On to `COc1cc(/C=C/C(=O)CC(=O)/C=C/c2ccc(O)c(OC)c2)ccc1O`, for which the molecule was called inactive. As for `CCCc1cc(=O)[nH]c(=S)[nH]1`, the molecule was called inactive. Consider `COc1cccc2c1C(=O)c1c(O)c3c(c(O)c1C2=O)C[C@@](O)(C(=O)CO)C[C@@H]3O[C@H]1C[C@H](N)[C@H](O)[C@H](C)O1`, for which the outcome was inactive. As for `CCCCc1ccc2c(n1)[C@@H](c1ccc(OC)cc1C[C@H](C)C(=O)O)[C@H](C(=O)O)[C@H]2c1ccc2c(c1)OCO2`, the outcome was inactive.

In the case of `COc1ccc(C)cc1N`, the result was inactive. With `O=c1c(O)c(-c2ccc(O)c(O)c2)oc2cc(O)cc(O)c12`, the molecule was classed as inactive. On to `C=CCc1ccc(O)c(OC)c1`, for which the result was inactive. Then `O=[N+]([O-])C(CO)(CO)CO`, with “inactive”. On to `CN1CCN(Cc2cc(-c3ccc4[nH]c(=O)oc4c3)co2)[C@@H](c2ccc(F)cc2)C1`, for which the molecule was classed as inactive. Regarding `CC1(C)NC(=O)NC1=O`, the molecule was classed as inactive.

As to `COc1cc(-c2nc(NC(=O)c3cc4cc(C)cc(C)c4n3CC(=O)O)sc2CCC2CCCCC2)c(OC)cc1Cl`, the result was inactive.

As to `NS(=O)(=O)c1cc2c(cc1Cl)NCNS2(=O)=O`, the molecule was called inactive.

`CCOc1ccc2c(c1)C(C)=CC(C)(C)N2`: the call was inactive. Consider `CN[C@H]1CC[C@@H](c2ccc(Cl)c(Cl)c2)c2ccc(S(N)(=O)=O)cc21`, for which the molecule was classed as inactive. As for `Cc1c(C(=O)O)c(O)cc2c1C(=O)c1c(O)c([C@@H]3O[C@H](CO)[C@@H](O)[C@H](O)[C@H]3O)c(O)c(O)c1C2=O`, the entry is “inactive”.

Consider `CCCCCCOCCO`, for which the result was inactive.

Turning to `CC(C)(C)c1cc(O)c(C(C)(C)C)cc1O`, the outcome was inactive.

For the molecule `NCCO`, the result was inactive. Take `CC(=O)OCCOCCOCCOC(C)=O`: the result was inactive. As for `COc1ccc(S(=O)(=O)N2C(=O)[C@@](c3ccccc3OC)(N3C[C@H](O)C[C@H]3C(=O)N(C)C)c3cc(Cl)ccc32)c(OC)c1`, the entry is “inactive”; as for `CNCc1cc(F)ccc1Oc1ccc(Cl)c(Cl)c1`, “inactive”; as for `CCCCCCCCCCC`, “inactive”. As to `COc1cc(C=O)ccc1O`, the outcome was inactive. For `CCc1c(C(=O)NN2CCCCC2)nn(-c2ccc(Cl)cc2Cl)c1-c1ccc(Br)cc1`, the result was inactive.
